Calls of active or inactive are those of the source. Rule for the calls: active = hit-call score of the fitted dose curve at least 0.9, where 1 is the maximum; inactive = score below 0.9.

Read-out in the test: Cyclin D2 (CCND2), CCND2 (gene 894)
Kind of test: LTEA_HepaRG_CCND2: Life Technologies and Expression Analysis (LTEA) Assay for Cyclin D2 (CCND2) using HepaRG (AID 2283449).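 Note: CCND2 transcript measured by TaqMan qRT-PCR and normalised to three housekeeping genes.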 As to conditions: mRNA level, 48 h; actives raise or lower the signal. How it is done:
LTEA_HepaRG is a cell based, multiplexed-readout assay that uses HepaRG, a human liver cell line, with measurements taken at 48 hours after chemical dosing on a 96-well plate.LTEA_HepaRG_CCND2 is one of 102 assay component(s) measured in the LTEA HepaRG cell culture assay. It is a marker of Cell proliferation, survival, death.Data from the assay component LTEA_HepaRG_CCND2 was analyzed into 1 endpoint. This assay endpoint, LTEA_HepaRG_CCND2, was analyzed with bidirectional fitting relative to DMSO as the negative control and baseline of activity. Using a type of inducible reporter, measures of mRNA induction for gain or loss-of-signal activity can be used to understand regulation of transcription factor activity. To generalize the intended target to other relatable targets, this assay endpoint is annotated to the cell cycle intended target family, where the subfamily is Cell proliferation, survival, death.
A total of 1060 chemcials from the ToxCast library were tested in eight-point concentration-response experiments. Cell culture and cytotoxicity assays were conducted at Thermo Fisher Scientific's Custom Services facility (Madison, WI). A single lot of human HepaRG cells (Thermo Fisher Scientific, Frederick, MD) was used for the cell culture experiments. 96-well format collagen type I coated plates of human HepaRG cells were prepared using established methods. Briefly, cryopreserved HepaRG cells were thawed, plated at a density of approximately 100,000 cells/well in HepaRG Thaw, Plate, and General Purpose media (HPRG770, Thermo Fisher Scientific), and incubated for 48 hours. 0.5% DMSO was selected as vehicle control to balance the requisite need of DMSO in HepaRG cultures to maintain differentiation (for example, baseline metabolism, proportions of hepatocytes vs. cholangiocytes), while enabling further hepatic receptor pathway activation (for example, PXR and CAR) in response to chemical exposure. 48 hours after plating, the culture medium was replaced with HepaRG Serum-Free Incudtion Media. Cells were exposed to each test chemical in duplicate and maintained in CO2 incubators for another 48 hours. Chemical plates were thawed to room temperature and 200x concentrations of treatment groups were prepared. 8-point conentration-reponse curves were made with the highest exposure at 100 uM, followed by half-log dilutions, all in 0.5% DMSO. Each test plate contained variouse controls, induction positive controls (1mM phenobarbital), cytotoxicity positive controls ([…] aflatoxin B1), vehicle controls (0.5% DMSO), and total lysis controls (0.5% DMSO). Cell morphology images were taken using an Essen IncuCyte FLR automated microscope, with six 96-well plates imaged in about 24 minutes. Images were captured and exported and JPEG files. Spent culture media was transfered to black-well plates for the LDH assay, and remaining media was sorted at -80 C for later use. Cells were treated with RLT buffer and frozen until shipped for gene expression analysis. Total RNA was isolated from the cell suspension in 75 uL of Buffer RLT (Qiagen, Germantown, MD 20874) by Quintiles/Expression Analysis (Durham, NC) using a custom isolation procedure. Total RNA from each plate well was transferred to a preamplification plate. Fluidigm's 96.96 Dynamic ArrayTM (Fluidigm, Amsterdam, the Netherlands) technology was used for gene expression analyses by quantitative reverse transcription polymerase chain reaction (qRT-PCR, performed by Quintiles/Expression Analysis, Durham, NC)89. Standard TaqManTM Assays (Applied Biosystems/ThermoFisher Scientific, Foster City, CA) were used to assess the expression of 93 genes selected based on their selectivity and sensitivity to important hepatic receptors known to be modulated by environmental chemicals; importance in human hepatocyte functionality; and hepatotoxicity. […]
In the case of `CCCCCCCCCCCCOS(=O)(=O)O`, the outcome was inactive.

As to `Cc1[nH]nc2c1N=C(c1ccccc1Cl)c1cc([N+](=O)[O-])ccc1N2`, the result was inactive. Turning to `OCC(CO)(CBr)CBr`, the call was inactive. Next, `O=C(c1ccccc1)c1ccccc1`: “inactive”. With `CCCCC=O` the entry was “inactive”; with `CCCCCCCCCCCCCCC`, “inactive”.

Consider `CC(=O)Nc1ccc(O)cc1`, for which the compound was classed as inactive. Consider `CCC(C)c1ccccc1O` (stereo unspecified), for which the compound was called inactive. With `CCCCc1oc2ccccc2c1C(=O)c1cc(I)c(OCCN(CC)CC)c(I)c1` the entry was “inactive”; with `N=C(N)c1ccc(OCCCCCOc2ccc(C(=N)N)cc2)cc1`, “inactive”. Next, `CN(Cc1cnc2nc(N)nc(N)c2n1)c1ccc(C(=O)N[C@@H](CCC(=O)O)C(=O)O)cc1`: “inactive”.

(Values after PubChem BioAssay (EPA / NIEHS).)
